Among the test systems are RPMI-8226 leukemia; OVCAR-8 ovarian; OVCAR-5 ovarian; OVCAR-4 ovarian; SK-OV-3 ovarian; IGROV1 ovarian; OVCAR-3 ovarian; HS 578T breast; NCI/ADR-RES ovarian.
Holding throughout (assay): NCI-60 one-dose screen, 48 h (100 = growth as untreated, 0 = no growth, -100 = all killed)
Common to all, as to conditions: 10 µM unless noted

SMILES strings stand for the structures. The panel holds about 83,000 compounds, 20% with a hit somewhere; the sample as a whole holds those more often.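 Negative percent growth values reflect cell death: -40 means 40% of the cells present at the start died, and -100 means all died.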 Values without a mark were called inactive. The source made the active and inactive calls. Rule for the calls: active = growth percent below 10; inactive = the rest.

As for `C[C@H]1[C@H]2[C@H]3CC[C@@H]4[C@@]5(C)CC[C@H](O)C(C)(C)[C@@H]5CC[C@@]4(C)[C@]3(C)CC[C@]23CO[C@]1(C)[C@@H](C(=O)/C=C\c1ccco1)C3`, the growth with RPMI-8226 leukemia was 106%; in the test with OVCAR-8 ovarian it was 99.3%; with OVCAR-5 ovarian, 102%; in the test with OVCAR-4 ovarian, 111%; in the test with SK-OV-3 ovarian, 103%; in the test with IGROV1 ovarian, 108%. Also, the values for the growth in the test with OVCAR-3 ovarian, in the test on HS 578T breast and in the test with NCI/ADR-RES ovarian were 103%, 95.8% and 95.3%, respectively.

For `O=C1Nc2ccc(F)cc2/C1=C\c1c(-c2ccccc2)nc2ccccn12`, the growth in the test with RPMI-8226 leukemia is 86.5%; with OVCAR-8 ovarian, 74.7%; in the test on OVCAR-5 ovarian, 73.7%; in the test on OVCAR-4 ovarian, 94.6%; with SK-OV-3 ovarian, 80.7%; in the test with IGROV1 ovarian, 47.6%. The growth was 66.4% in the test with OVCAR-3 ovarian, 71.8% with HS 578T breast and 38.1% in the test with NCI/ADR-RES ovarian.

On to `Cc1nc2sccn2c1-c1nc2sccn2c1/C=C1/C(=O)Nc2ccccc21`, for which the growth in the test on RPMI-8226 leukemia was 20.1%; in the test on OVCAR-8 ovarian, 52.1%; in the test on OVCAR-5 ovarian, 41.8%; in the test with OVCAR-4 ovarian, 63.6%; in the test with SK-OV-3 ovarian, 31.2%; in the test with IGROV1 ovarian, -15.5% (active). Besides, the figures for the growth in the test with OVCAR-3 ovarian, with HS 578T breast and with NCI/ADR-RES ovarian were -30.9% (active), 31.8% and 47.9%, respectively.

In the case of `COc1ccc(-c2cnc3c(-c4cccc5cnccc45)cnn3c2)cc1`, the growth in the test on RPMI-8226 leukemia is 40.8%; with OVCAR-8 ovarian, 41.8%; in the test with OVCAR-5 ovarian, 96.1%; in the test on OVCAR-4 ovarian, 36.4%; with SK-OV-3 ovarian, 68.6%; with IGROV1 ovarian it was 83.5%. The results for the growth with OVCAR-3 ovarian, in the test with HS 578T breast and in the test with NCI/ADR-RES ovarian were 73.4%, 74% and 56.3%, respectively.

As to `C#Cc1cccc(NC(=O)Nc2cccc(NC(=O)CCl)c2)c1`, the growth is 9.12% [8.25 µM] (active) in the test on RPMI-8226 leukemia; -7.18% [8.25 µM] (active) in the test on OVCAR-8 ovarian; 12.8% [8.25 µM] with OVCAR-5 ovarian; -35.9% [8.25 µM] (active) with OVCAR-4 ovarian; 59% [8.25 µM] in the test on SK-OV-3 ovarian; -57% [8.25 µM] (active) with IGROV1 ovarian. Besides, the figures for the growth with OVCAR-3 ovarian, in the test on HS 578T breast and with NCI/ADR-RES ovarian were -70.8% [8.25 µM] (active), 29.6% [8.25 µM] and -15.1% [8.25 µM] (active), respectively.

Turning to `COc1cc(/C=C\c2cc(OC)c(OC)c(OC)c2)cc(N)c1OC`, the growth in the test with RPMI-8226 leukemia is 89.7%; in the test with OVCAR-8 ovarian, 89.3%; in the test on OVCAR-5 ovarian, 87.7%; in the test with OVCAR-4 ovarian it was 128%; with SK-OV-3 ovarian, 92.2%; in the test on IGROV1 ovarian, 74.6%. The growth in the test with OVCAR-3 ovarian was 99.6%; with HS 578T breast, 90.1%; in the test with NCI/ADR-RES ovarian, 69.7%.

The values are drawn from PubChem BioAssay (NCI).
